PubChem BioAssay (NCATS)
Inconclusive results are not listed. Values without a mark were called inactive. The source made the active and inactive calls. Calls come from the whole dose curve; as a rule, active = well fitted inhibition curve with a large enough effect; inconclusive = small, poorly fitted or top-dose-only effect; inactive = flat fitted curve, though single readings scatter.
Potency is the fitted concentration of half-maximal effect.

What follows are molecules tested on CP297 (assay: qHTS profiling for inhibitors of Plasmodium falciparum proliferation (AID 504749; note: nearly all actives have a fitted effect of over 60% in size;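 for activity, negative = inhibition: 0% = DMSO vehicle and full inhibition = artemisinin control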)). Details: P. falciparum in erythrocytes, SYBR Green DNA, 72 h; series mostly up to 28.7 µM; activity, negative = inhibition: at the top concentration.
Summary of the method: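 Each compound contacts P. falciparum-infected red blood cells for 72 h at 37 C; lysis buffer (Tris, EDTA, saponin, Triton X, SYBR Green I) is added and fluorescence measured next morning; values normalized to controls.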
With `Cc1ccccc1` the “activity, negative = inhibition” value was 7.92%.
In the case of `CC1(C)S[C@@H]2[C@H](NC(=O)[C@@H](NC(=O)N3CCNC3=O)c3ccccc3)C(=O)N2[C@H]1C(=O)O`, the “activity, negative = inhibition” value is reported as -2.87% [at 12.8 µM].
In the case of `CC1=C(/C=C/C(C)=C/C=C/C(C)=C/C=C/C=C(C)/C=C/C=C(C)/C=C/C2=C(C)CCCC2(C)C)C(C)(C)CCC1`, the “activity, negative = inhibition” value is reported as -10.6%.
`CCCC(=O)O[C@]1(C(=O)CCl)[C@H](C)C[C@@H]2[C@H]3CCC4=CC(=O)C=C[C@]4(C)[C@@]3(F)C(=O)C[C@@]21C` was tested, and the Potency was 1.9 µM (active).
With `CCC(=O)NCCC1CCc2ccc3c(c21)CCO3` (stereo unspecified) the “activity, negative = inhibition” value was -9.81%.
In the case of `Cc1cc(C(=O)NNCc2ccccc2)no1`, the “activity, negative = inhibition” value is reported as 3.39% [at 12.8 µM].
With `Cc1ccccc1OCC(O)CNCCOc1ccc(C(N)=O)cc1` (stereo unspecified) the “activity, negative = inhibition” value was -0.0431%.
For `CCCCCCCCCCCCCC[n+]1ccc(C)cc1`, the Potency was 4.78 µM (active).
`COC(F)(F)C(Cl)Cl` was tested, and the “activity, negative = inhibition” value was 1.35%.
`CCCCCCCCCCCC[n+]1ccc2ccccc2c1` was tested, and the Potency was 1.07 µM (active).
With `O=C(O)CCC(=O)C(=O)O` the “activity, negative = inhibition” value was -2.03%.
`O=C(O)CN(CCN(CC(=O)O)CC(=O)O)CC(=O)O` was tested, and the “activity, negative = inhibition” value was 1.31%.
With `COc1ccc2c3c1O[C@H]1C[C@@H](O)C=C[C@@]31CCN(C)C2` the “activity, negative = inhibition” value was 0.281%.
For `C=CCSSSCC=C`, the “activity, negative = inhibition” value was 19.9%.
In the case of `COC(C(=O)C(O)C(C)O)C1Cc2cc3cc(OC4CC(OC5CC(O)C(O)C(C)O5)C(O)C(C)O4)c(C)c(O)c3c(O)c2C(=O)C1OC1CC(OC2CC(OC3CC(C)(O)C(O)C(C)O3)C(O)C(C)O2)C(O)C(C)O1` (stereo unspecified), the Potency is reported as 2.39 µM (active).
In the case of `CCNC(=O)[C@@H]1CCCN1C(=O)[C@H](CCCN=C(N)N)NC(=O)[C@H](CC(C)C)NC(=O)[C@@H](Cc1c[nH]c2ccccc12)NC(=O)[C@H](Cc1ccc(O)cc1)NC(=O)[C@H](CO)NC(=O)[C@H](Cc1c[nH]c2ccccc12)NC(=O)[C@H](Cc1cnc[nH]1)NC(=O)[C@@H]1CCC(=O)N1`, the Potency is reported as 6.75 µM (active).
